# Whole data set: some 33,000 sequences, median “E-score (-0.5 to 0.5)” near -0.016, cut for the highest 2% near 0.3. The sample as a whole holds a higher share of the highest values than the screen did.
# Target: T1, Yer184c (UniProt P39961)
# T1 sequence: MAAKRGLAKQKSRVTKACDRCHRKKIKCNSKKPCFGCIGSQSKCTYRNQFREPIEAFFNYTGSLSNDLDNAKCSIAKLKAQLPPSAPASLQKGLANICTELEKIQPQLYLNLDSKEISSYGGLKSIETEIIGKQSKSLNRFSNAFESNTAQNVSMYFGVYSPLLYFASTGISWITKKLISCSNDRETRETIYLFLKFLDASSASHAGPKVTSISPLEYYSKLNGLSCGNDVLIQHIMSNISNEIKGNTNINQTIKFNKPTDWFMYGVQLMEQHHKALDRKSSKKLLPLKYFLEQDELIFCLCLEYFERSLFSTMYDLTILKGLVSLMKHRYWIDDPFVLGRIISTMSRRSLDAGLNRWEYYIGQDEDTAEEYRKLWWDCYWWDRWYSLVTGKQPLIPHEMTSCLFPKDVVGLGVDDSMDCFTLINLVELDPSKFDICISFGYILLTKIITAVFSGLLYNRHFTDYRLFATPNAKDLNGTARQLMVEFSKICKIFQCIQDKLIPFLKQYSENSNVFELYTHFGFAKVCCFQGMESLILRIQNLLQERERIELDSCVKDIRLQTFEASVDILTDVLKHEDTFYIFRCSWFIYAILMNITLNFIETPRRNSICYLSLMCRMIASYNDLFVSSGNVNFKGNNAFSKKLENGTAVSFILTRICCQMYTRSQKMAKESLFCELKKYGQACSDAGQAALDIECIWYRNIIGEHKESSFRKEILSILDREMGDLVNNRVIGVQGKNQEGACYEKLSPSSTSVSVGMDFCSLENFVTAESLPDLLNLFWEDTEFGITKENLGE
# Assay: PBM E-score (8-mer binding enrichment) (E-score (-0.5 to 0.5)); higher = stronger / more preferred TF binding
# Settings: protein concentration: 100 nM; construct: GST-full length
# Method: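 Universal 'all 10-mer' protein binding microarrays (Agilent AMADID 015681) probed with GST-tagged S. cerevisiae TFs (full-length or DBD) made by in vitro transcription/translation (PURExpress), about 100-200 nM. Bound TF was detected with fluorescent anti-GST. Each ungapped 8-mer (which stands for itself and its reverse complement) is scored by the PBM enrichment score (E-score), a modified Wilcoxon-Mann-Whitney statistic from -0.5 to +0.5, computed with the Universal PBM Analysis Suite. Scale: above 0.35 generally sequence-specific binding.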
row,Sequence,PBM E-score
1,CCCGAGGA,0.0175
2,CCGGATTA,0.352
3,AAAGCCGA,0.174
4,AACAAACT,0.277
5,GTCCCACA,0.00972
6,AGGCGAGG,-0.204
7,AAGCGAGT,0.225
8,ATATGGAT,-0.0237
9,ACTAGCGG,-0.0521
10,AACCGGAG,0.358
11,GGGTCAAA,0.0026
12,CCTTGGAA,0.00859
13,GGGCAGGA,-0.269
14,ACGCGGCG,0.113
15,GGTCTTAA,-0.104
16,ATGCCGGC,0.399
17,GTCGGCAA,0.263
18,TTACCGAA,0.336
19,AAATCAAA,0.13
20,AATATCCA,0.17
21,AACGCAGT,-0.081
22,CGGTACCA,0.0778
23,AGCGGATA,0.0602
24,GTCCGGAA,0.429
25,TCCGTAAA,0.303

row,Sequence,PBM E-score
1,CCTTACCG,0.114
2,ACAACGGT,-0.0406
3,GCTCCGGA,0.367
4,GCTCGGAA,0.334
5,ATCGGAAC,0.291
6,ATTTTCGA,0.121
7,GAACTCAA,0.0685
8,CCGTGCCA,-0.127
9,ATCGGCCC,0.113
10,CATTTCGC,0.0218
11,TACCCGGA,0.354
12,ATCGGATA,0.369
13,AAGTGTCA,-0.293
14,ACAACCTA,-0.00165
15,CGGTTGAC,0.113
16,AAGCCGAT,0.356
17,CCGCGGAC,0.295
18,ATTGGCCA,-0.148
19,CAGCGGCG,0.0785
20,CGAAATAA,0.255
21,ATTTCCCC,-0.166
22,AAGGAAAC,0.0646
23,TACCGGCA,0.251
24,CTTGGTGA,-0.0525
25,ATCCGAAC,0.261

row,Sequence,PBM E-score
1,CTTCCGAC,0.173
2,AACATCCG,0.381
3,AGTTAACC,-0.0162
4,CTAACGGA,0.284
5,ATTTATAA,0.326
6,ACCGAGAA,0.282
7,ATTTATAC,0.28
8,TAAATTCA,-0.0563
9,AAGCTCCG,0.339
10,ATAGCCGC,0.0602
11,CGCCGGTA,0.216
12,CCGGCCGC,0.304
13,GTTCGGAA,0.402
14,CAAGTAGC,-0.216
15,ATGATCAC,-0.0394
16,CATAAAAA,0.252
17,ACTGCAAA,0.0905
18,AATCGGAA,0.374
19,AGACCTAA,-0.106
20,CGTATAAC,0.106
21,GTACGAGA,-0.1
22,CTTCCCGA,0.148
23,CATGCGCC,-0.092
24,ATACGAAT,0.0699
25,GACCGAAA,0.265

row,Sequence,PBM E-score
1,GCGGGAAC,-0.00769
2,TAAGCACA,0.189
3,AGTGCCGG,0.337
4,CGCCCGGC,0.213
5,CTAGCAGC,-0.0845
6,AATCCGAT,0.275
7,CAACGGAG,0.0267
8,GCAATAGA,-0.0314
9,GCGGCAAA,0.107
10,CCGGGCCG,0.429
11,GCGGCTAA,0.186
12,CCGGTTTC,0.244
13,CTCAACAG,-0.0543
14,GCTCCGTA,0.205
15,CGATCGGA,0.142
16,TATTCGAA,-0.106
17,AGGATGAA,-0.0513
18,CCGCGCGG,0.386
19,ACCGGCCC,0.13
20,ACTATATA,0.19
21,CACTTCTA,-0.133
22,AACACCGC,-0.13
23,ATGGACAT,0.0596
24,CAAGCCTG,-0.271
25,AACCTCTT,0.178

row,Sequence,PBM E-score
1,CCGGTCTC,0.0994
2,CCATAGAC,-0.204
3,TTAGGAAA,0.146
4,CAGCCGGA,0.392
5,GCTGTTTA,0.141
6,ATGGAAAA,0.158
7,AGTCCGGA,0.429
8,AGATGGGA,-0.194
9,ACCGGAAC,0.398
10,AGATTCCT,-0.215
11,ATGTCCGG,0.373
12,CAATCCTC,-0.113
13,ACCTCTAA,0.0296
14,CGGCTAGC,0.24
15,AGTTCGAG,-0.00888
16,ATCTTCGG,0.35
17,TATAAATA,0.266
18,CCGCCGCG,0.172
19,CCTTGCCG,0.124
20,CAGCTCCG,0.222
21,AGAGAGTG,-0.158
22,GGCGGAAA,0.108
23,ACTTATAA,0.221
24,CGACCGAA,0.273
25,AGACGGAA,0.277

row,Sequence,PBM E-score
1,ACTAACGA,0.00902
2,GTCTGGCA,-0.16
3,CGGTCCGA,0.335
4,ATATTCCA,0.16
5,ACGGAACC,0.329
6,GTCCGGTA,0.206
7,ATAACAAT,0.115
8,CTATAACA,-0.0394
9,GCTATAAC,-0.00042
10,ATTTATCC,0.314
11,CGTCTACC,0.0232
12,AAAAACAG,0.115
13,ACCGAAAG,0.181
14,ACCTCACT,-0.0518
15,AGTAACGG,0.101
16,CACCGCGG,0.242
17,ACTATCGA,-0.203
18,TAATATAA,0.339
19,ATTGCCGC,0.162
20,TTATTAAA,0.233
21,TGCGGAAA,0.184
22,ATCCGACA,0.162
23,TCAAGCCA,-0.0394
24,GCTTCGTA,-0.148
25,CAGTCTTA,-0.0806

row,Sequence,PBM E-score
1,CGGAATCA,0.306
2,ATCACAAT,0.0634
3,CCCGGCGA,0.236
4,ACTCGGCA,0.299
5,CGGCGCCA,0.162
6,AGGCTTAC,-0.0812
7,CAGTTCCG,0.199
8,ACAGCCGA,0.0776
9,ACCGGATG,0.307
10,CCGAGCCG,0.352
11,TGGCTTAA,0.175
12,GGGAGATA,-0.161
13,CGGATGAA,0.351
14,CGGAAAAG,0.248
15,ACGGCGCG,0.232
16,TCTATGAA,0.112
17,GTGACATA,0.121
18,CACCAAAG,0.0906
19,GGACCCAC,-0.182
20,ACATCGGA,0.223
21,AGAGATCC,-0.00438
22,AAACCCAC,0.0014

# Source: the supplement of paper PMC3334620
